# From PubChem BioAssay AID588442 (The Scripps Research Institute Molecular Screening Center, 2011)
# Results with a measured potency or affinity are listed apart. More than one record can exist for a structure, and the calls need not agree. Activity calls are given as the source filed them.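 The calls were made as follows: active = EC50 of 10 µM or lower; inactive = EC50 above 10 µM or not measured.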
# Assay: optical interference in Abeta FP readout, dose response, artefact control for IDE activator project, biochemical, fluorescence polarization (AID 588442)
# Settings: FP artifact counterscreen, fluorescein-Abeta, no enzyme activity
row,SMILES,EC50
1,C#CCOCCOCCOCCNc1nc(N2CCN(C(=O)CCCCCCCCCCNC(=O)[C@@H](CCSC)n3cc(CCO)nn3)CC2)nc(N2CCN(C(=O)CCCCCCCCCCNC(=O)[C@H](CO)n3cc(CCCCCN)nn3)CC2)n1,> 56 µM (inactive)
2,C#CCOCCOCCOCCNc1nc(N2CCN(C(=O)CCCCCCCCCCNC(=O)Cn3cc(CCCCCN)nn3)CC2)nc(N2CCN(C(=O)CCCCCCCCCCNC(=O)[C@H](CO)n3cc(CCCSC)nn3)CC2)n1,> 54.7 µM (inactive)
3,C[n+]1c2cc(N)ccc2cc2ccc(N)cc21,0.576 µM (active)
4,C#CCOCCOCCOCCNc1nc(N2CCN(C(=O)CCCCCCCCCCNC(=O)Cn3cc(C[C@@H](C)O)nn3)CC2)nc(N2CCN(C(=O)CCCCCCCCCCNC(=O)[C@H](CCCN=C(N)N)n3cc(C[C@@H](C)CC)nn3)CC2)n1,> 55.9 µM (inactive)
5,C#CCOCCOCCOCCNc1nc(N2CCN(C(=O)CCCCCCCCCCNC(=O)[C@H]([C@@H](C)CC)n3cc(CCCCCN)nn3)CC2)nc(N2CCN(C(=O)CCCCCCCCCCNC(=O)[C@H]([C@@H](C)CC)n3cc(CCCCN=C(N)N)nn3)CC2)n1,> 55.9 µM (inactive)
6,C#CCOCCOCCOCCNc1nc(N2CCN(C(=O)CCCCCCCCCCNC(=O)[C@H]([C@@H](C)CC)n3cc(CCCCN=C(N)N)nn3)CC2)nc(N2CCN(C(=O)CCCCCCCCCCNC(=O)[C@@H]([C@H](C)O)n3cc(C)nn3)CC2)n1,> 54.7 µM (inactive)
7,C#CCOCCOCCOCCNc1nc(N2CCN(C(=O)CCCCCCCCCCNC(=O)[C@H](CCCCN)n3cc(CCO)nn3)CC2)nc(N2CCN(C(=O)CCCCCCCCCCNC(=O)[C@H](CCCN=C(N)N)n3cc(C[C@@H](C)CC)nn3)CC2)n1,> 55.9 µM (inactive)
8,C#CCOCCOCCOCCNc1nc(N2CCN(C(=O)CCCCCCCCCCNC(=O)Cn3cc(CCCCCN)nn3)CC2)nc(N2CCN(C(=O)CCCCCCCCCCNC(=O)[C@H]([C@@H](C)CC)n3cc(CCCCCN)nn3)CC2)n1,> 55.9 µM (inactive)
9,C#CCOCCOCCOCCNc1nc(N2CCN(C(=O)CCCCCCCCCCNC(=O)Cn3cc(CCCCCN)nn3)CC2)nc(N2CCN(C(=O)CCCCCCCCCCNC(=O)Cn3cc(C[C@@H](C)O)nn3)CC2)n1,> 54.7 µM (inactive)
10,C#CCOCCOCCOCCNc1nc(N2CCN(C(=O)CCCCCCCCCCNC(=O)[C@H](CO)n3cc(CCCSC)nn3)CC2)nc(N2CCN(C(=O)CCCCCCCCCCNC(=O)[C@H](CCCCN)n3cc(CCO)nn3)CC2)n1,> 55.9 µM (inactive)
